Shown are actives, neighbours in structure and some others; about 12% of the full set was active somewhere.
ALDH1A1 block = inhibitors of human aldehyde dehydrogenase 1A1; Purified ALDH1A1, NADH fluorescence, propionaldehyde substrate; Potency, µM (highest dose often 75.3 µM), for the others: top-dose activity, negative = inhibition, actives largely listed as inhibitors; hit rate 7.3% among 220,000; AID 1030; active = well fitted inhibition curve with a large enough effect, not every such curve was filed as active; inconclusive = small, poorly fitted or top-dose-only effect, or another doubt; inactive = no such curve, though single readings can be large or run the other way;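 note: plate controls were no enzyme wells and a reference inhibitor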
RORgamma inh = blocks mouse ROR gamma transcriptional activity. P51450. Drosophila S2 Gal4-RORgamma UAS-luciferase reporter, 20 h. Potency, µM (doses to about 53.6 µM), without a hit: top-dose activity change, negative = inhibition, most hits filed as inhibitors. hit rate 5.4% among 310,000. AID 2551; note: nearly all actives have a fitted effect of over 60% in size
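Stable Schneider cell line, Gal4 DNA-binding domain fused to ROR gamma, UAS-luciferase. Cmpd 1 hr RT → CuSO4 700 uM final → 20 hr RT → luciferase reagent 10 min → luminescence.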
Gal4-VP16 FLuc = counter-screen for ROR gamma inhibitors: Gal4-VP16 reporter | Potency, µM (series often up to 53.6 µM), without a hit: at the top dose activity, negative = inhibition, usual class: inhibitors | hit rate 3.5% among 310,000 | Drosophila S2 Gal4-VP16 UAS-luciferase, luminescence, 20 h | AID 2546;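 note: Gal4-VP16 expression switched on by copper sulfate through the metallothionein promoter; nearly all actives have a fitted effect of over 50% in size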
PLK1 PBD block = PLK1 (human) polo-box domain binding inhibition; P53350; hit rate 2.8% among 360,000; Plk1 PBD binding of FITC phosphopeptide, fluorescence polarization; Potency, µM, inactives show max response, negative = inhibition, most hits filed as inhibitors; note: series mostly up to about 57 µM; nearly all actives have a fitted effect of over 65% in size
Target sequence (P53350 whole entry, looked up, the tested form may be a part): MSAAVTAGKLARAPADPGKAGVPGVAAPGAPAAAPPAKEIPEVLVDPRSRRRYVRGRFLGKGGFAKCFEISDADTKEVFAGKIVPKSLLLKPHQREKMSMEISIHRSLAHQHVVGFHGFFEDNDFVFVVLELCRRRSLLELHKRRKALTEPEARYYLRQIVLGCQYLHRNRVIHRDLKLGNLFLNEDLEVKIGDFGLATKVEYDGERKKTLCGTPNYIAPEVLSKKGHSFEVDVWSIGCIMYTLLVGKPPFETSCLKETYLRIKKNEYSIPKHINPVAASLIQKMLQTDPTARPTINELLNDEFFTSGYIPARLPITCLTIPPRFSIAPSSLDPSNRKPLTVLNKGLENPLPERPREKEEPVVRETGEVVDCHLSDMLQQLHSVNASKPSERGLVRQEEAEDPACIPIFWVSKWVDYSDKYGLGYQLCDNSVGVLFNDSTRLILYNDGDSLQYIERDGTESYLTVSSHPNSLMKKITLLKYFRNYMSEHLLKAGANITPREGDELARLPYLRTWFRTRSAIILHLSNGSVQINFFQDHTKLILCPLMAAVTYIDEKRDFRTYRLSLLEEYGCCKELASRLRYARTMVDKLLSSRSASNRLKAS
Sfp PPTase inh = blocks B. subtilis Sfp PPTase activity; Biochemical Sfp PPTase activity, qHTS; Potency, µM, inactives show largest response in the series, negative = inhibition, actives largely listed as inhibitors; hit rate 3.5% among 310,000; AID 1490;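 note: the enzyme is Sfp with the accession as filed and its product quenches rhodamine fluorescence; 0% = enzyme reaction without inhibitor and -100% = no enzyme wells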
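With Hepes-Na pH 7.6 buffer containing 10 mM MgCl2, Sfp (15 nM) modified BHQ-2-YbbR (12.5 uM) using rhodamine-CoA (5 uM). Two reads 30 minutes apart at 525/598 nm yielded each well's rate.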
The depositor's hits bear a star; ? = inconclusive; · = not tested or not shown; [ ] = dose if it differs, or a comment. Unless noted, calls come from the whole dose curve; as a rule, active = well fitted curve in the direction sought with a large enough effect; inconclusive = small, poorly fitted or top-dose-only effect, or another doubt; inactive = no such curve, though single readings can be large; an effect the other way counts as inactive or inconclusive. Unless noted, % is set by controls: 0 for no effect and ±100 for the full control effect; potency is the fitted concentration of half-maximal effect.

SMILES | ALDH1A1 block | RORgamma inh | Gal4-VP16 FLuc | PLK1 PBD block | Sfp PPTase inh
C=CCOC(=O)NC(c1ccc(F)c(F)c1)C(C(=O)CCl)C(=O)OC (stereo not drawn) | 10µM* | ? | 10% | · | ?
O=C1[C@H]2[C@@H]3CCN1CCC[C@@H]2C=C[C@@H]3c1ccc(Br)cc1 | · | · | · | 8% | ·
CN(C)c1ccc(NC(=O)CSCc2nc3c(nnn3Cc3ccc(F)cc3)c(=O)[nH]2)cc1 | 10µM* | -16% | -4% | -15% | 21%
CCCCCCn1c(SCC(=O)NC2CCS(=O)(=O)C2)nc2ccccc2c1=O (stereo not drawn) | · | · | · | -10% | ·
CCCCNC(=O)N1CCc2ccccc2C1 | 2% | 12% | -1% | 30µM* | 20%
Cc1ccc2cc(CN(CC3CCCO3)C(=O)NC3CCCCC3)c(=O)[nH]c2c1C (stereo not drawn) | ? | 3.2µM* | ? | -8% | 7%
CC(C)(C)NC[C@H](O)COc1cccc2c1C[C@@H](O)[C@@H](O)C2 | 0%[20.9 µM] | 1%[2.98 µM] | -5%[17 µM] | · | 19%
Cc1cc(C)cc(NC(=S)N2CCCC2)c1 | · | 13µM* | ? | 0% | 7%
CCOC(=O)c1cnc2ccc(OCC)cc2c1N1CCN(c2ccccc2OC)CC1 | ? | -26% | 12% | -5% | ?
COc1ccc(C(C)=O)cc1CN1C(=O)C(C)ON=C1c1ccccn1 (stereo not drawn) | · | · | · | 6% | ·
Cc1nn(-c2ccccc2)c2sc(C(=O)NNC(=O)COc3ccccc3)cc12 | ? | 7.1µM* | 10µM* | -5% | -20%
Cc1ccnc(NC(=O)c2cccc([N+](=O)[O-])c2C)c1 | 5% | 38% | 1% | 2% | 12%
C=C(C)C(N)=O | 10% | 14% | 3% | · | ·
COc1ccc(C=C(C#N)C(=O)c2ccccc2)cc1 | · | · | · | 6.7µM* | ·
Cc1cccc(NC(=O)Cn2c(O)c(N=NC(N)=S)c3ccccc32)c1 | · | ? | ? | ? | 40µM*
CC(Sc1nc(-c2ccccc2)c(-c2ccccc2)[nH]1)C(=O)NCC1CCCO1 (stereo not drawn) | · | · | · | -3% | ·
O=C(COc1ccc([N+](=O)[O-])cc1)N/N=C/c1cc([N+](=O)[O-])ccc1N1CCOCC1 | 3.5µM* | ? | -7% | -9% | 5%
CCOC(=O)c1ccc(NC(=S)N2CCCC(C(=O)OCC)C2)cc1 (stereo not drawn) | -2% | ? | -11% | -9% | -1%
Cc1ccc(NC(=O)C(c2ccccc2)N(C)C)cc1Cl (stereo not drawn) | 1.4µM* | 18µM* | ? | 2% | -20%
CC(C)(C)NC(=O)c1ccc2c(c1)N(CC(=O)N1CCN(c3ccccc3F)CC1)C(=O)C(C)(C)O2 | 14µM* | 14% | -1% | -7% | -9%
CC(C)CNC(=O)CSc1nc2scc(-c3ccccc3)c2c(=O)[nH]1 | ? | 24% | -10% | ? | 7%
O=C(NC(=S)NCc1ccccc1)c1cccs1 | · | 5µM* | 7.9µM* | -17% | 12%
Cc1ccc(NC(=S)NC(=O)c2cncc(Br)c2)cc1Cl | · | · | · | -8% | ·
O=C(Nc1cc(-c2ccccc2)nn1C1CCCCC1)c1ccc(Cl)cc1 | · | · | · | -14% | ·
CCOC(=O)[C@]12CCC=C1N(Cc1ccccc1)C(=O)[C@H](CC(=O)NCCC(C)C)C2 | · | · | · | -12% | ·
SMILES | ALDH1A1 block | RORgamma inh | Gal4-VP16 FLuc | PLK1 PBD block | Sfp PPTase inh
Cn1c(=O)c(-c2cccs2)nc2cnc(N3CCNCC3)nc21 | ? | -27% | 0% | · | 9%
C=CCc1ccc(OCC(O)COc2ccc(CC=C)cc2OC)c(OC)c1 | 10µM* | -39% | ? | 5% | -24%
CC(C)=C[C@H]1C[C@H](C)[C@H]2CC[C@H](C)c3c(O[C@@H]4OC[C@@H](O)[C@H](O)C4O)c(O)c(C)c1c32 (stereo partly drawn) | · | · | · | -12% | ·
COC(=O)C1=C(C)OC(N)=C(C#N)C1c1ccccc1 (stereo not drawn) | ? | -8% | -1% | -11% | 0%
COC(=O)CSc1nc(N2CCOCC2)c2c(c1C#N)CC(C)(C)N(C)C2 | ? | -7% | 2% | -2% | 21%
CCOc1ccc(NC(=O)C(c2ccccn2)N(C(=O)CCl)c2ccc(OCC)cc2)cc1 (stereo not drawn) | 8.9µM* | -11% | -13% | -20% | 40µM*
